Test results as given in PubChem BioAssay AID1159580 (chemical genetic matrix, 2015).
Screen size: about 5,500 compounds; about 2,000 (36%) were called active. About 18% were inconclusive and are not listed. Rule as the data show it: active = normalized growth mostly below about 0.91 (no sharp cut-off); inconclusive = no clear call, values can overlap the other calls; inactive = mostly above about 0.92. The list shows a part of the results.

Assay: chemical genetic growth profiling, strain panel (AID 1159580);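 also: tested at 20 µM; growth read once vehicle control cultures reached saturation at 30 °C; 1 = growth at the plate median or of vehicle wells; lower values mean less growth of the strain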
Conditions: growth OD

Measured: normalized growth

O=C(O)CCC1NCC2CC1CN1CCCCC21 (configuration not stated)
inactive: S. cerevisiae deletion strains, locus YJR075W, strain HOC1, stronger effect = lower value 1.01 | S. cerevisiae deletion strains, locus YKL009W, strain mrt4, stronger effect = lower value 1.02 | S. cerevisiae deletion strains, locus YKL068W, stronger effect = lower value 1 | S. cerevisiae deletion strains, locus YKL085W, strain MDH1 (second series), stronger effect = lower value 1.02 | S. cerevisiae deletion strains, locus YKL085W, strain MDH1, stronger effect = lower value 1.02 | S. cerevisiae deletion strains, locus YKL160W, strain elf1, stronger effect = lower value 0.974 | S. cerevisiae deletion strains, locus YKL190W, strain CNB1, stronger effect = lower value 1 | S. cerevisiae deletion strains, locus YKR001C, strain vps1, stronger effect = lower value 0.995 | S. cerevisiae deletion strains, locus YKR026C, strain gcn3, stronger effect = lower value 0.982 | S. cerevisiae deletion strains, locus YKR091W, strain srl3, stronger effect = lower value 0.97 | S. cerevisiae deletion strains, locus YLL001W, strain dnm1, stronger effect = lower value 0.954 | S. cerevisiae deletion strains, locus YLL026W, stronger effect = lower value 0.98 | S. cerevisiae deletion strains, locus YLL041C, strain sdh2, stronger effect = lower value 0.987 | S. cerevisiae deletion strains, locus YLR027C, strain aat2, stronger effect = lower value 0.992 | S. cerevisiae deletion strains, locus YLR039C, strain RIC1, stronger effect = lower value 0.998 | S. cerevisiae deletion strains, locus YLR058C, strain SHM2, stronger effect = lower value 1.01 | S. cerevisiae deletion strains, locus YLR102C, strain apc9, stronger effect = lower value 0.99 | S. cerevisiae deletion strains, locus YLR113W, strain HOG1, stronger effect = lower value 0.983 | S. cerevisiae deletion strains, locus YLR221C, strain rsa3, stronger effect = lower value 0.968 | S. cerevisiae deletion strains, locus YLR258W, strain gsy2, stronger effect = lower value 0.992 | S. cerevisiae deletion strains, locus YLR262C, strain YPT6 (second series), stronger effect = lower value 0.958 | S. cerevisiae deletion strains, locus YLR262C, strain YPT6, stronger effect = lower value 0.97 | S. cerevisiae deletion strains, locus YLR268W, strain sec22, stronger effect = lower value 0.988 | S. cerevisiae deletion strains, locus YLR320W, strain mms22, stronger effect = lower value 0.962 | S. cerevisiae deletion strains, locus YLR330W, strain CHS5, stronger effect = lower value 1.01 | S. cerevisiae deletion strains, locus YLR342W, strain FKS1 (second series), stronger effect = lower value 1.05 | S. cerevisiae deletion strains, locus YLR342W, strain FKS1, stronger effect = lower value 0.981 | S. cerevisiae deletion strains, locus YLR357W, strain rsc2, stronger effect = lower value 0.971 | S. cerevisiae deletion strains, locus YLR370C, strain arc18, stronger effect = lower value 0.978 | S. cerevisiae deletion strains, locus YLR371W, strain rom2, stronger effect = lower value 0.998 | S. cerevisiae deletion strains, locus YLR384C, strain iki3, stronger effect = lower value 0.969 | S. cerevisiae deletion strains, locus YLR418C, strain cdc73, stronger effect = lower value 0.923 | S. cerevisiae deletion strains, locus YML016C, strain PPZ1, stronger effect = lower value 1 | S. cerevisiae deletion strains, locus YML032C, strain rad52, stronger effect = lower value 1 | S. cerevisiae deletion strains, locus YML120C, strain ndi1, stronger effect = lower value 0.956 | S. cerevisiae deletion strains, locus YML124C, strain tub3, stronger effect = lower value 0.997 | S. cerevisiae deletion strains, locus YMR058W, strain fet3, stronger effect = lower value 0.969 | S. cerevisiae deletion strains, locus YMR078C, strain ctf18, stronger effect = lower value 1 | S. cerevisiae deletion strains, locus YMR125W, strain sto1, stronger effect = lower value 0.962 | S. cerevisiae deletion strains, locus YMR129W, stronger effect = lower value 0.989 | S. cerevisiae deletion strains, locus YMR205C, strain PFK2, stronger effect = lower value 0.964 | S. cerevisiae deletion strains, locus YMR223W, strain ubp8, stronger effect = lower value 1.02 | S. cerevisiae deletion strains, locus YMR231W, strain pep5, stronger effect = lower value 0.985 | S. cerevisiae deletion strains, locus YMR263W, strain SAP30, stronger effect = lower value 0.998 | S. cerevisiae deletion strains, locus YMR307W, strain GAS1, stronger effect = lower value 1.07 | S. cerevisiae deletion strains, locus YNL067W, strain RPL9B, stronger effect = lower value 0.999 | S. cerevisiae deletion strains, locus YNL071W, strain lat1, stronger effect = lower value 0.991 | S. cerevisiae deletion strains, locus YNL128W, strain TEP1, stronger effect = lower value 1.02 | S. cerevisiae deletion strains, locus YNL153C, strain GIM3, stronger effect = lower value 0.989 | S. cerevisiae deletion strains, locus YNL183C, strain NPR1, stronger effect = lower value 0.938 | S. cerevisiae deletion strains, locus YNL209W, strain ssb2, stronger effect = lower value 0.984 | S. cerevisiae deletion strains, locus YNL233W, strain BNI4, stronger effect = lower value 1.01 | S. cerevisiae deletion strains, locus YNL248C, strain rpa49, stronger effect = lower value 0.998 | S. cerevisiae deletion strains, locus YNL250W, strain rad50, stronger effect = lower value 1.01 | S. cerevisiae deletion strains, locus YNL271C, strain bni1, stronger effect = lower value 1 | S. cerevisiae deletion strains, locus YNL298W, strain CLA4, stronger effect = lower value 0.997 | S. cerevisiae deletion strains, locus YNL307C, strain MCK1, stronger effect = lower value 1 | S. cerevisiae deletion strains, locus YNL322C, strain KRE1 (second series), stronger effect = lower value 0.97 | S. cerevisiae deletion strains, locus YNL322C, strain KRE1, stronger effect = lower value 1.01 | S. cerevisiae deletion strains, locus YNR049C, strain mso1, stronger effect = lower value 0.971 | S. cerevisiae deletion strains, locus YNR052C, strain pop2, stronger effect = lower value 1 | S. cerevisiae deletion strains, locus YOL006C, strain TOP1, stronger effect = lower value 1.04 | S. cerevisiae deletion strains, locus YOL012C, strain htz1 0.732 | S. cerevisiae deletion strains, locus YOL147C, strain pex11, stronger effect = lower value 1 | S. cerevisiae deletion strains, locus YOR001W, strain rrp6, stronger effect = lower value 1.01 | S. cerevisiae deletion strains, locus YOR061W, strain CKA2, stronger effect = lower value 1 | S. cerevisiae deletion strains, locus YOR069W, strain VPS5, stronger effect = lower value 1 | S. cerevisiae deletion strains, locus YOR070C, strain gyp1, stronger effect = lower value 0.973 | S. cerevisiae deletion strains, locus YOR080W, strain dia2, stronger effect = lower value 0.964 | S. cerevisiae deletion strains, locus YOR083W, strain WHI5, stronger effect = lower value 0.965 | S. cerevisiae deletion strains, locus YOR106W, strain vam3, stronger effect = lower value 0.968 | S. cerevisiae deletion strains, locus YOR136W, strain idh2, stronger effect = lower value 0.998 | S. cerevisiae deletion strains, locus YOR144C, strain elg1, stronger effect = lower value 0.988 | S. cerevisiae deletion strains, locus YOR184W, strain ser1, stronger effect = lower value 1.04 | S. cerevisiae deletion strains, locus YOR231W, strain MKK1, stronger effect = lower value 1.04 | S. cerevisiae deletion strains, locus YOR265W, strain rbl2, stronger effect = lower value 0.977 | S. cerevisiae deletion strains, locus YOR270C, strain vph1, stronger effect = lower value 0.951 | S. cerevisiae deletion strains, locus YOR290C, strain snf2, stronger effect = lower value 0.916 | S. cerevisiae deletion strains, locus YOR316C, strain cot1, stronger effect = lower value 0.992 | S. cerevisiae deletion strains, locus YPL051W, strain arl3, stronger effect = lower value 0.982 | S. cerevisiae deletion strains, locus YPL055C, strain LGE1, stronger effect = lower value 0.99 | S. cerevisiae deletion strains, locus YPL078C, strain atp4, stronger effect = lower value 0.983 | S. cerevisiae deletion strains, locus YPL106C, strain sse1, stronger effect = lower value 0.946 | S. cerevisiae deletion strains, locus YPL240C, strain hsp82, stronger effect = lower value 0.974 | S. cerevisiae deletion strains, locus YPL241C, strain CIN2, stronger effect = lower value 0.995 | S. cerevisiae deletion strains, locus YPL256C, strain CLN2, stronger effect = lower value 1.02 | S. cerevisiae deletion strains, locus YPR119W, strain clb2, stronger effect = lower value 0.991 | S. cerevisiae deletion strains, locus YPR141C, strain kar3, stronger effect = lower value 0.987 | S. cerevisiae deletion strains, locus YPR163C, strain tif3, stronger effect = lower value 0.983 | S. cerevisiae deletion strains, locus YPR167C, strain met16, stronger effect = lower value 0.981 | S. cerevisiae deletion strains, strain wtn01, stronger effect = lower value 0.999 | S. cerevisiae strains, strain wild type, stronger effect = lower value 1.01
